This is part of a sample that, as a whole, favours compounds with a hit. Of some 83,000 tested, about 20% had one in any assay.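 96-well plates, one dose, 48 hours. Percent growth reported; active if below 10.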 Values without a mark were called inactive. Active and inactive are the calls of the source.
Columns and labels:
Test in all cases: NCI-60 one-dose screen, 48 h (100 = growth as untreated, 0 = no growth, -100 = all killed)
Conditions in all cases: 10 µM unless noted
SR leukemia = system: SR leukemia
RPMI-8226 leukemia = system: RPMI-8226 leukemia
OVCAR-8 ovarian = system: OVCAR-8 ovarian
OVCAR-5 ovarian = system: OVCAR-5 ovarian
OVCAR-4 ovarian = system: OVCAR-4 ovarian
SK-OV-3 ovarian = system: SK-OV-3 ovarian
IGROV1 ovarian = system: IGROV1 ovarian
OVCAR-3 ovarian = system: OVCAR-3 ovarian
HS 578T breast = system: HS 578T breast
NCI/ADR-RES ovarian = system: NCI/ADR-RES ovarian

| SMILES | growth (SR leukemia) | growth (RPMI-8226 leukemia) | growth (OVCAR-8 ovarian) | growth (OVCAR-5 ovarian) | growth (OVCAR-4 ovarian) | growth (SK-OV-3 ovarian) | growth (IGROV1 ovarian) | growth (OVCAR-3 ovarian) | growth (HS 578T breast) | growth (NCI/ADR-RES ovarian) |
| --- | --- | --- | --- | --- | --- | --- | --- | --- | --- | --- |
| COc1cc(C(=O)/C=C/c2cccnc2Nc2ccc(Cl)cc2)cc(OC)c1OC | 5.22% (active) | -30.2% (active) | -17.6% (active) | -78.3% (active) | -90.4% (active) | -5.2% (active) | -60.9% (active) | -97.1% (active) | 29.4% | 3.59% (active) |
| O=C(Nc1cccc2[nH]c(C(F)(F)F)nc12)c1ccc(-n2cnnn2)cc1 | 79.5% | 48.7% | 89.4% | 123% | 90.5% | 104% | 95.5% | 76.2% | 108% | 107% |
| COc1cc2c(cc1-c1c(C)noc1C)ncc1nc(-c3ccccn3)n([C@H](C)COC(F)F)c12 | 27.8% | 8.62% (active) | 35.1% | 76.6% | 52.6% | 9.97% (active) | 52.6% | 47.4% | 3.88% (active) | 33.6% |
| O=C(/C=C/c1cc(CN2CCOCC2)c(O)c2ncccc12)c1cc(CN2CCOCC2)c(O)c2ncccc12 | 8.01% (active) | 6.02% (active) | 15.2% | 28.3% | 30.3% | -21.8% (active) | 15.4% | 23.6% | 27.1% | 21.4% |
| COC(=O)c1ccc2oc(NC(=O)c3ccc(Nc4ccc([N+](=O)[O-])cc4C)c([N+](=O)[O-])c3)nc2c1 | 111% | 108% | 104% | 109% | 100% | 102% | 104% | 105% | 93.2% | 106% |
| Fc1ccc(CNc2cccc3[nH]c(C(F)(F)F)nc23)cc1 | 66% | 36.5% | 90.1% | 90.2% | 89.3% | 97.9% | 109% | 76.6% | 82.3% | 100% |
| CSc1ccc(-c2ccccc(=O)c2O)cc1 | 5.18% (active) | 10.1% | 14.6% | 52.9% | 32.5% | 11.8% | 12.7% | 25.1% | 56.4% | 5.46% (active) |
| CCOc1cc2ncc(C#N)c(Nc3ccc(OCc4cccc(F)c4)c(Cl)c3)c2cc1NC(=O)CCCCC1CCSS1 (stereo not given) | 92.4% | 78.6% | 91% | 111% | 99.6% | 83.7% | 82.2% | 102% | 91.3% | 101% |
| FC(F)(F)c1[nH]ncc1-c1nc2ccc3n[nH]c(C#Cc4cccnc4)c3c2c2c1CCCC2 | 14.2% | 47.7% | 45.5% | 67.3% | 80.5% | 27.8% | 17.8% | 54.2% | 13.8% | 72.1% |
| COc1ccc(C2C(C#N)=C(N)Oc3n[nH]c(-c4cccs4)c32)cc1I (stereo not given) | 53.2% | 78.8% | 95% | 107% | 108% | 92.1% | 91.2% | 91.7% | 87.5% | 96.2% |
| COc1ccc2c(c1)c(-c1nonc1-c1cn(C)c3ccccc13)cn2C | 30.1% | 21.2% | 35.6% | 52% | 45.5% | 44.6% | 42.5% | 3.08% (active) | 16.7% | 17.1% |
| O=C1NC(=O)C(c2ccc(Cl)cc2Cl)N1 (stereo not given) | 92.6% | 109% | 112% | 106% | 113% | 108% | 114% | 112% | 102% | 106% |
| Cc1[nH]c(-c2ccc3cc[nH]c3c2)c2c1C(=O)CCCC2 | 50.9% | 21.9% | 46.4% | 78.2% | 48.5% | 25.5% | 36.9% | 51% | 21.9% | 40.7% |
| COc1ccc(C(=O)c2sc3nc(C)cc(C)c3c2N)cc1OC | 83.5% | 96% | 65.7% | 104% | 85.3% | 77.6% | 88.8% | 94.8% | 91.2% | 90.2% |
| Cc1ccc2c(C(C[N+](=O)[O-])c3ccccc3)c(-c3ccccc3)[nH]c2c1 (stereo not given) | 25.4% [9.5 µM] | 24.4% [9.5 µM] | 29.6% [9.5 µM] | 52.2% [9.5 µM] | 59.8% [9.5 µM] | 19.3% [9.5 µM] | 27.4% [9.5 µM] | 3.85% [9.5 µM] (active) | 1.97% [9.5 µM] (active) | 10.9% [9.5 µM] |
| O=CNc1ccc2c(c1)Cc1cccc(NC=O)c1-2 | 108% | 103% | 99.5% | 89.6% | 112% | 104% | 103% | 90.2% | 97.1% | 99.7% |
| COc1cc2c(cc1-c1c(C)noc1C)ncc1nc(C3CCOCC3)n([C@H](C)COC(F)F)c12 | 28.3% | 18% | 42.6% | 68.4% | 47.9% | 1.35% (active) | 58.8% | 35.2% | 16.8% | 38.4% |
| CN(C)c1ccc(N=Nc2ccccn2)c(O)c1 | 3.79% (active) | 16.2% | 16% | 68.6% | 28.3% | 19.5% | 14.9% | 33.2% | 60.9% | 12.4% |
| CN1C(=O)C2(SCC(C(=O)NCc3ccccc3)N2C(=O)C2CCCCC2)c2ccccc21 (stereo not given) | 83.3% | 95% | 92% | 105% | 88.1% | 114% | 88% | 90.5% | 89.3% | 94.2% |
| C=C(C)C1CC(O)C2(C)CCCC3C2C1CC(C)C3(C)CC/C(C)=C/C(O)C1CCC(=O)c2c(OC)cc(OC)cc21 (stereo not given) | 26.6% | 6.09% (active) | 41.6% | 86.9% | 23.3% | 51% | 50.9% | 32.7% | 61.6% | 45.9% |
| C#CCOc1ccc2ncnc(N3CCC(NC(=O)CCl)CC3)c2c1 | 62.6% [8.25 µM] | 44.4% [8.25 µM] | 76.3% [8.25 µM] | 100% [8.25 µM] | 36.5% [8.25 µM] | 69.6% [8.25 µM] | 51.4% [8.25 µM] | 68.2% [8.25 µM] | 46.7% [8.25 µM] | 88.2% [8.25 µM] |
| O=C(CCl)Oc1ccc(-c2ccccc2)c(Br)c1 | 96.9% | 106% | 103% | 107% | 105% | 104% | 112% | 108% | 108% | 103% |
| COc1cc(/C=C/C(=O)c2cccnc2Nc2ccc(F)cc2)cc(OC)c1OC | 2.85% (active) | 1.24% (active) | 1.62% (active) | 35.8% | 61.6% | 42% | 91.7% | 16.1% | 24.9% | 8.54% (active) |
| Cc1cc(C)nc(SC2=C(Nc3cc(Cl)ccc3O)C(=O)N(Cc3ccccc3)C2=O)n1 | 54% [30 µM] | 36.5% [30 µM] | 76.4% [30 µM] | 123% [30 µM] | 71.2% [30 µM] | 103% [30 µM] | 83.8% [30 µM] | 88.3% [30 µM] | 82.7% [30 µM] | 74.6% [30 µM] |
